In PubChem BioAssay (NCATS):
Inconclusive results are not listed. The source made the active and inactive calls. Calls come from the whole dose curve; as a rule, active = well fitted curve in the direction sought with a large enough effect; inconclusive = small, poorly fitted or top-dose-only effect, or another doubt; inactive = no such curve, though single readings can be large; an effect the other way counts as inactive or inconclusive.

Key:
[1] = Quantitative High-Throughput drug screen in 47 multiple myeloma cell lines against the NCATS MIPE library collection: FR4_PLB cell viability assay (AID 1918924; note: nearly all actives have a fitted effect of over 35% in size)
Summary of the method: (§1)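 Myeloma cell lines, 500 cells per well, exposed to MIPE 4.0 library compounds for 48 h at 37C, 5% CO2. Viability from ATP by CellTiter-Glo luminescence; normalised to DMSO (100%) and media-only (0%) wells.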

[2] = Quantitative High-Throughput drug screen in 47 multiple myeloma cell lines against the NCATS MIPE library collection: Delta47_JCRB cell viability assay (AID 1918925; note: nearly all actives have a fitted effect of over 45% in size)
Summary of the method: (§2)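 Relative luminescence from CellTiter-Glo served as the viability signal, referenced to DMSO-treated (100%) and cell-free medium (0%) controls. Treatment lasted 48 hours at 37C with 500 cells per well.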

[3] = Quantitative High-Throughput drug screen in 47 multiple myeloma cell lines against the NCATS MIPE library collection: EJM_DSMZ cell viability assay (AID 1918926; note: nearly all actives have a fitted effect of over 30% in size)
Summary of the method: as §2

[4] = Quantitative High-Throughput drug screen in 47 multiple myeloma cell lines against the NCATS MIPE library collection: AMO1_DSMZ cell viability assay (AID 1918927; note: nearly all actives have a fitted effect of over 30% in size)
Summary of the method: as §2

[5] = Quantitative High-Throughput drug screen in 47 multiple myeloma cell lines against the NCATS MIPE library collection: Karpas620_DSMZ cell viability assay (AID 1918959); note: nearly all actives have a fitted effect of over 30% in size
Summary of the method: as §1

[6] = Quantitative High-Throughput drug screen in 47 multiple myeloma cell lines against the NCATS MIPE library collection: KMM1_JCRB cell viability assay (AID 1918960); note: nearly all actives have a fitted effect of over 30% in size
Summary of the method: (§3)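 Myeloma cells, 500 per well, were exposed to MIPE 4.0 drugs by pin transfer for 48 h at 37 °C, 5% CO2. Viability was read as ATP luminescence with CellTiter-Glo, normalised to DMSO-only (100%) and medium-only (0%) wells.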

[7] = Quantitative High-Throughput drug screen in 47 multiple myeloma cell lines against the NCATS MIPE library collection: Karpas417_ECACC cell viability assay (AID 1918961); details: Karpas417 myeloma viability, CellTiter-Glo ATP luminescence, 48 h; viability (% of DMSO): at 45.8 µM (top of the series)
Summary of the method: as §1

[8] = Quantitative High-Throughput drug screen in 47 multiple myeloma cell lines against the NCATS MIPE library collection: KHM11_PLB cell viability assay (AID 1918962); note: nearly all actives have a fitted effect of over 35% in size
Summary of the method: as §1

[9] = Quantitative High-Throughput drug screen in 47 multiple myeloma cell lines against the NCATS MIPE library collection: JIM3_ECACC cell viability assay (AID 1918963; note: nearly all actives have a fitted effect of over 35% in size)
Summary of the method: as §1

[10] = Quantitative High-Throughput drug screen in 47 multiple myeloma cell lines against the NCATS MIPE library collection: JIM1_ECACC cell viability assay (AID 1918964)
Summary of the method: as §2

[11] = Quantitative High-Throughput drug screen in 47 multiple myeloma cell lines against the NCATS MIPE library collection: INA6_PLB cell viability assay (AID 1918965; note: nearly all actives have a fitted effect of over 55% in size)
Summary of the method: as §1

[12] = Quantitative High-Throughput drug screen in 47 multiple myeloma cell lines against the NCATS MIPE library collection: Karpas25_ECACC cell viability assay (AID 1918968; note: nearly all actives have a fitted effect of over 35% in size)
Summary of the method: as §2

[13] = Quantitative High-Throughput drug screen in 47 multiple myeloma cell lines against the NCATS MIPE library collection: KMS27_JCRB cell viability assay (AID 1918970); note: nearly all actives have a fitted effect of over 30% in size
Summary of the method: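 CellTiter-Glo luminescence after 48 h drug exposure at 37 °C; 500 cells/well, 1536-well format, pin-tool compound addition; DMSO = 100%, media-only = 0% viability.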

[14] = Quantitative High-Throughput drug screen in 47 multiple myeloma cell lines against the NCATS MIPE library collection: KMS12BM_JCRB cell viability assay (AID 1918971); note: nearly all actives have a fitted effect of over 35% in size
Summary of the method: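 Viability readout: CellTiter-Glo luminescence following 5 min room-temperature incubation with reagent. Prior exposure: 48 h, 37C, humidified 5% CO2, 500 cells per well.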

[15] = Quantitative High-Throughput drug screen in 47 multiple myeloma cell lines against the NCATS MIPE library collection: KMS12PE_JCRB cell viability assay (AID 1918972); note: nearly all actives have a fitted effect of over 30% in size
Summary of the method: as §1

[16] = Quantitative High-Throughput drug screen in 47 multiple myeloma cell lines against the NCATS MIPE library collection: KMS20_JCRB cell viability assay (AID 1918973); note: nearly all actives have a fitted effect of over 45% in size
Summary of the method: as §2

[17] = Quantitative High-Throughput drug screen in 47 multiple myeloma cell lines against the NCATS MIPE library collection: ARP1_JJKsccF8 cell viability assay (AID 1918928; note: nearly all actives have a fitted effect of over 40% in size)
Summary of the method: as §3

[18] = Quantitative High-Throughput drug screen in 47 multiple myeloma cell lines against the NCATS MIPE library collection: JJN3_DSMZ cell viability assay (AID 1918966; note: nearly all actives have a fitted effect of over 50% in size)
Summary of the method: as §2

[19] = Quantitative High-Throughput drug screen in 47 multiple myeloma cell lines against the NCATS MIPE library collection: H1112_PLB cell viability assay (AID 1918967; note: nearly all actives have a fitted effect of over 30% in size)
Summary of the method: as §2

[20] = Quantitative High-Throughput drug screen in 47 multiple myeloma cell lines against the NCATS MIPE library collection: ARD_JJKsccE7 cell viability assay (AID 1918929)
Summary of the method: as §2
Potency is the fitted concentration of half-maximal effect.

In the case of CCc1ccc(OCc2ccccc2C(=O)Nc2ccc3nc(C)cc(N)c3c2)cc1, the Potency [1] is reported as 8.33 µM (active), the Potency [2] is reported as 1.18 µM (active) and the Potency [3] is reported as 7.43 µM (active). The Potency [4] was 3.32 µM (active), the Potency [5] was 1.05 µM (active) and the Potency [6] was 2.64 µM (active). For the same compound, the Potency [7] was 1.87 µM (active), the Potency [8] was 2.35 µM (active) and the Potency [9] was 2.64 µM (active). The Potency [10] was 2.64 µM (active), the Potency [11] was 2.64 µM (active) and the Potency [12] was 1320 nM (active). The Potency [13] was 1.87 µM (active), the Potency [14] was 7.43 µM (active) and the Potency [15] was 0.935 µM (active). For the same compound, the Potency [16] was 590 nM (active).

With CC[C@@]1(O)C[C@H](O[C@H]2C[C@H](N(C)C)[C@H](O[C@H]3C[C@H](O)[C@H](O[C@H]4CCC(=O)[C@H](C)O4)[C@H](C)O3)[C@H](C)O2)c2c(cc3c(c2O)C(=O)c2c(O)cccc2C3=O)[C@@H]1C(=O)OC the Potency [1] was 0.332 µM (active), the Potency [2] was 0.0662 µM (active) and the Potency [3] was 0.469 µM (active). The Potency [4] was 0.833 µM (active), the Potency [17] was 1.05 µM (active) and the Potency [6] was 5.9 µM (active). The Potency [8] was 0.132 µM (active), the Potency [9] was 0.332 µM (active) and the Potency [11] was 0.0662 µM (active). The Potency [18] was 296 nM (active), the Potency [19] was 833 nM (active) and the Potency [12] was 372 nM (active). The Potency [13] was “inactive”, the Potency [14] was 0.148 µM (active) and the Potency [16] was 74.3 nM (active).

For COc1cc2ncnc(Nc3ccc(F)c(Cl)c3)c2cc1OCCCN1CCOCC1, the Potency [1] was 19.1 µM (active), the Potency [2] was 5.4 µM (active) and the Potency [3] was 6.05 µM (active). For the same compound, the Potency [4] was 4.81 µM (active), the Potency [20] was 12.1 µM (active) and the Potency [5] was 6.79 µM (active). The Potency [6] was 8.55 µM (active), the Potency [7] was 3.4 µM (active) and the Potency [8] was 3.4 µM (active). The Potency [9] was 13.6 µM (active), the Potency [10] was 5.4 µM (active) and the Potency [11] was 5.4 µM (active). The Potency [12] was 6050 nM (active), the Potency [13] was 13.6 µM (active) and the Potency [14] was 34 µM (active). For the same compound, the Potency [15] was 3.03 µM (active) and the Potency [16] was 3400 nM (active).

With O=C1c2ccccc2-[n+]2ccc3c([nH]c4ccccc43)c21 the Potency [1] was 1.32 µM (active), the Potency [2] was 1.32 µM (active) and the Potency [3] was 1.48 µM (active). The Potency [4] was 5.9 µM (active), the Potency [17] was 2.09 µM (active) and the Potency [20] was 7.43 µM (active). The Potency [5] was 3.72 µM (active), the Potency [6] was 3.72 µM (active) and the Potency [7] was 8.33 µM (active). The Potency [8] was 2.35 µM (active), the Potency [9] was 0.59 µM (active) and the Potency [10] was 3.72 µM (active). The Potency [11] was 1.18 µM (active), the Potency [18] was 1480 nM (active) and the Potency [19] was 5260 nM (active). The Potency [12] was 418 nM (active), the Potency [13] was 2.64 µM (active) and the Potency [14] was 2.09 µM (active). For the same compound, the Potency [15] was 5.26 µM (active) and the Potency [16] was 1050 nM (active).

In the case of COc1cc2ncnc(-n3nc(-c4ccccn4)nc3N)c2cc1OC, the Potency [1] is reported as 11.8 µM (active), the Potency [2] is reported as 1.48 µM (active) and the Potency [3] is reported as 14.8 µM (active). For the same compound, the Potency [4] was “inactive”, the Potency [20] was 0.743 µM (active) and the Potency [5] was 0.418 µM (active). The Potency [6] was 1.05 µM (active), the Potency [7] was 0.132 µM (active) and the Potency [8] was 5.9 µM (active). The Potency [9] was 8.33 µM (active), the Potency [11] was 7.43 µM (active) and the Potency [18] was 4690 nM (active). The Potency [19] was 743 nM (active), the Potency [12] was 743 nM (active) and the Potency [13] was 0.0935 µM (active). For the same compound, the Potency [14] was 7.43 µM (active), the Potency [15] was 1.32 µM (active) and the Potency [16] was 6620 nM (active).

With O=C(Nc1c(Cl)cncc1Cl)c1ccc(OC(F)F)c(OCC2CC2)c1 the Potency [1] was “inactive”, the Potency [2] was 26.4 µM (active) and the Potency [3] was “inactive”. For the same compound, the Potency [4] was “inactive”, the Potency [17] was “inactive” and the Potency [20] was “inactive”. The Potency [5] was “inactive”, the Potency [6] was “inactive” and the Potency [9] was “inactive”. The Potency [11] was 37.2 µM (active), the Potency [19] was “inactive” and the Potency [13] was “inactive”. The Potency [14] was “inactive” and the Potency [15] was “inactive”.

With CO[C@H]1C=CC=C(C)C(=O)NC2=CC(=O)C(NCCN(C)C)=C(C[C@@H](C)C[C@H](OC)[C@@H](O)[C@@H](C)C=C(C)[C@@H]1OC(N)=O)C2=O the Potency [1] was 0.166 µM (active), the Potency [2] was 0.0469 µM (active) and the Potency [3] was 1.48 µM (active). The Potency [4] was 0.0469 µM (active), the Potency [17] was 0.0118 µM (active) and the Potency [20] was 0.001 µM (active). The Potency [5] was 0.296 µM (active), the Potency [6] was 0.0526 µM (active) and the Potency [8] was 0.0372 µM (active). The Potency [9] was 0.0743 µM (active), the Potency [10] was 0.0209 µM (active) and the Potency [11] was 0.0235 µM (active). The Potency [19] was 3320 nM (active), the Potency [12] was 59 nM (active) and the Potency [13] was 0.0264 µM (active). The Potency [14] was 0.0469 µM (active), the Potency [15] was 0.0662 µM (active) and the Potency [16] was 1 nM (active).

With CON=C(C(=O)N[C@@H]1C(=O)N2C(C(=O)OCOC(=O)C(C)(C)C)=C(C=Cc3scnc3C)CS[C@H]12)c1csc(N)n1 the Potency [1] was “inactive”, the Potency [2] was “inactive” and the Potency [3] was “inactive”. The Potency [4] was “inactive”, the Potency [17] was “inactive” and the Potency [5] was 16.6 µM (active). For the same compound, the Potency [7] was 20.9 µM (active), the Potency [8] was 18.7 µM (active) and the Potency [9] was “inactive”. The Potency [11] was 18.7 µM (active), the Potency [14] was “inactive” and the Potency [16] was “inactive”.

For CC(=Cc1ccccc1)C=C1SC(=S)N(CC(=O)O)C1=O, the Potency [1] was “inactive”, the Potency [2] was “inactive” and the Potency [3] was “inactive”. The Potency [4] was “inactive”, the Potency [20] was “inactive” and the Potency [6] was “inactive”. The Potency [7] was “inactive”, the Potency [8] was “inactive” and the Potency [9] was “inactive”. For the same compound, the Potency [11] was “inactive”, the Potency [19] was “inactive” and the Potency [13] was 0.59 µM (active). For the same compound, the Potency [14] was “inactive”, the Potency [15] was “inactive” and the Potency [16] was “inactive”.

In the case of COc1cc2c(cc1OC)CN(CCc1ccc(NC(=O)c3cc(OC)c(OC)cc3NC(=O)c3cnc4ccccc4c3)cc1)CC2, the Potency [1] is reported as “inactive”, the Potency [2] is reported as 13.2 µM (active) and the Potency [3] is reported as “inactive”. For the same compound, the Potency [4] was “inactive”, the Potency [20] was “inactive” and the Potency [5] was “inactive”. For the same compound, the Potency [6] was “inactive”, the Potency [8] was 20.9 µM (active) and the Potency [9] was 23.5 µM (active). For the same compound, the Potency [18] was 526 nM (active), the Potency [12] was 8330 nM (active) and the Potency [13] was “inactive”. For the same compound, the Potency [14] was 10.5 µM (active) and the Potency [15] was “inactive”.
